Reference: PubChem BioAssay AID652040 (Broad Institute, 2013)
Measured potencies and affinities stand elsewhere. The source made the active and inactive calls.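 How the source made its calls: active means falling luciferase signal whose fitted half-maximal concentration is at most twice the top tested dose; inconclusive means flat inhibition between 30 and 70% or a poor curve fit; inactive means the rest.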

Experiment: off-target signal loss in HeLa-CEM21 co-culture – HeLa F-luc CTL cells, cherry-picked, counter-screen for HIV-1 Env fusion inhibitor project, dose response (AID 652040);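 further: more negative values mean stronger loss of luciferase signal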
Conditions: HeLa-F-luc CTL cells with CEM21, firefly luciferase counterscreen; series mostly up to 35 µM

| SMILES | outcome |
| --- | --- |
| CCc1nc2ccccc2c(C(=O)OCC(=O)Nc2cccc(S(=O)(=O)N3CCOCC3)c2)c1C | inactive |
| O=C(CNC(=O)c1cccc(-n2cccc2)c1)Nc1ccccc1Br | inactive |
| Cc1cccc(N2CCN(C(=O)CCCSc3nc4ccccc4[nH]3)CC2)c1C | inactive |
| CS(=O)(=O)N1CCN(c2ccccc2NC(=O)C(c2ccccc2)c2ccccc2)CC1 | inactive |
| COc1ccc(C(O)c2nc3ccccc3n2C)cc1OC (stereo not given) | inactive |
| Cc1cc(Cl)c(S(=O)(=O)N2CCSCC2)cc1OCC(=O)NC1CCCCC1 | inactive |
| CC(C)n1c(NCCc2ccccc2)nc2c1c(=O)n(C)c(=O)n2C | inactive |
| O=C(Nc1cccc(C(F)(F)F)c1)c1ccc(Cn2cc(Br)cn2)o1 | inactive |
| COc1ccc(OCC(=O)Nc2ccccc2N2CCCCC2)cc1 | inactive |
| CN1CC(c2ccccc2)C2(SC(=S)N(Cc3ccco3)C2=O)C12C(=O)Nc1ccccc12 (stereo not given) | inactive |
| CC(=O)c1c(C)[nH]c(C(=O)OCC(=O)Nc2ccc(Cl)c(S(=O)(=O)N(C)C)c2)c1C | inactive |
| Cc1cc2ncn(S(=O)(=O)N3CCCCC3)c2cc1C | inactive |
| O=C(Nc1ccc(S(=O)(=O)N2CCN(Cc3ccccc3)CC2)cc1)c1cnccn1 | inactive |
| Cn1cc(S(=O)(=O)N2CCOCC2)cc1C(=O)Nc1cccc(Cl)c1 | inactive |
| CCCc1cc(C(=O)NCc2ccc(OC)cc2)no1 | inactive |
| O=C(c1ccc(Cl)s1)N1CCN(c2nc3ccccc3s2)CC1 | inactive |
| COc1ccc(OC2C(=O)N(Cc3ccc4c(c3)OCO4)C2c2cccs2)cc1 (stereo not given) | inactive |
| CCOC(=O)[C@@H]1[C@H]2COc3cc(OC)ccc3[C@H]2N2C(=O)N(c3cccc(F)c3)C(=O)[C@@]12C | inactive |
| Cc1ccc(C(=O)NCc2ccccn2)cc1S(=O)(=O)N1CCCCC1 | inactive |
| Cc1cccc(C)c1NC(=O)N1CCN(c2nc3ccccc3s2)CC1 | inactive |

| SMILES | outcome |
| --- | --- |
| Cc1nn(C)c(C)c1CN(C)S(=O)(=O)c1ccc2ccccc2c1 | inactive |
| CC1CCC(C(C)C)C(OC(=O)Cn2c(-c3ccccc3)[n+](C)c3ccccc32)C1 (stereo not given) | inactive |
| CCN(C1CCCCC1)S(=O)(=O)c1ccc(S(=O)(=O)NCc2ccncc2)cc1 | inactive |
| CC1(C(=O)NCc2ccc3c(c2)OCO3)CCN1Cc1csc2ccccc12 (stereo not given) | inactive |
| Cc1nc2ccc(NC(=O)c3cc(S(=O)(=O)N(C)c4ccccc4)ccc3Cl)cc2s1 | inactive |
| CSc1ncccc1C(=O)OCC(=O)Nc1ccc(C)c(S(=O)(=O)N2CCOCC2)c1 | inactive |
| COc1ccc(NC(=O)c2ccc(Cl)c(S(=O)(=O)N3CCc4ccccc4C3)c2)cn1 | inactive |
| O=C(Cc1ccc(Cl)cc1Cl)Nc1ccncc1 | inactive |
| O=C(Nc1nc(COc2ccccc2)cs1)C12CC3CC(CC(C3)C1)C2 | inactive |
| c1ccc2c(c1)ncn2CCCCOc1ccc2c(c1)CCC2 | inactive |
| COCC(C)n1c(-c2ccc3c(c2)NC(=O)CO3)csc1=Nc1ccc(OC(F)F)cc1 (stereo not given) | inactive |
| CC1CCCN(C(=O)c2ccc(S(=O)(=O)N3CCC(c4nc5ccccc5s4)CC3)cc2)C1 (stereo not given) | inactive |
| CCCCOCCCNc1ncnc2c1[nH]c1ccccc12 | inactive |
| CC1CN(S(=O)(=O)c2cc(C(=O)NCCC3=CCCCC3)ccc2Cl)CC(C)O1 (stereo not given) | inactive |
| Cc1ccccc1OCCCCn1cnc2ccccc21 | inactive |
| COc1ccc(C(=O)NCCc2ccc(Cl)cc2)cc1S(=O)(=O)N1CCCCC1C (stereo not given) | inactive |
| Cc1oc(-c2ccc(Cl)cc2)nc1CN1CCCC(C(=O)NCc2cccnc2)C1 (stereo not given) | inactive |
| COc1ccccc1Oc1ccc(S(=O)(=O)NCc2ccccn2)cc1 | inactive |
| COc1ccc(CCN(Cc2cccs2)S(=O)(=O)c2ccc(-n3cnnn3)cc2)cc1OC | inactive |
| CCC(=O)N(C)C(c1ccccc1Cl)c1nnnn1-c1c(C)cccc1C (stereo not given) | inactive |
